According to PubChem BioAssay (NCI):
Compounds without any hit were thinned out: in the full panel of roughly 83,000, 20% have a hit.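 For each line, cells grew in 96-well plates with the test compound present at a single concentration for 48 hours.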 Unmarked numbers belong to inactive results. Activity calls are given as the source filed them. The calls were made as follows: active = growth percent below 10; inactive = the rest.

tested on: MDA-MB-468 breast; assay: NCI-60 one-dose screen, 48 h (100 = growth as untreated, 0 = no growth, -100 = all killed); conditions: 10 µM unless noted

| SMILES | growth |
| --- | --- |
| CCc1c(Cl)nc(N)nc1Nc1ccc(C)c(C)c1 | 83.2% |
| CC(=O)N1N=C(c2ccc(C(F)(F)F)cc2)CC1c1ccc2c(c1)OCO2 (stereo not given) | 93.8% |
| Cc1ccc(S(=O)(=O)Nc2c(Br)cc(Br)cc2C(N)=O)cc1 | 102% |
| C#CCC(C)(O)/C=C/C1=C(C)CCCC1(C)C (stereo not given) | 87.3% |
| CCN(CC)CCOc1ccc(Nc2ncc3cc(-c4ccc(O)cc4)c(=O)n(C)c3n2)cc1 | 44.8% |
| CC1=CC(=O)C(C(C)C)=CC1=Nc1cc(Br)c(O)c(Br)c1 | 44.7% |
| O=C(/C=C/c1sc(Cl)nc1Cl)c1ccc(F)cc1 | 40.9% |
| NC(=S)CN1CCOCC1 | 104% |
| OCc1n(Cc2ccc3ccccc3c2)cc[n+]1Cc1ccc2ccccc2c1 | -29% (active) |
| Fc1ccc(Oc2ccc(Nc3ncnc4onc(-c5ccccc5)c34)cc2)cc1 | 101% |
| CCN1C(=O)N(CC)C2C1NN=c1s/c(=C\c3cccs3)c(=O)n12 (stereo not given) | 15.3% |
| N#Cc1nc(-c2ccccc2)oc1S(=O)(=O)N1CCN(c2ccc(F)cc2)CC1 | 44.8% |
| O=C1CCc2c(sc3[nH]c(=S)n(Cc4ccc(Cl)cc4)c(=O)c23)C1 | -18.7% (active) |
| N#Cc1nc(-c2ccc(F)cc2)oc1S(=O)(=O)N1CCCCC1 | 52.7% |
| COc1cc(OC)c(C(=O)C(CN(C)C)CN(C)C)cc1OC | -73.3% (active) |
| CC(C)=C1C=C2CC[C@@H]3[C@](C)(CCC[C@@]3(C)C(=O)O)[C@H]2CC1 | 0.17% (active) |
| N#Cc1nc(-c2ccc(Cl)cc2)oc1S(=O)(=O)N1CCN(c2ccc(F)cc2)CC1 | 105% |
| Cc1ccc2c(C(C[N+](=O)[O-])c3ccccc3F)c(-c3ccccc3)[nH]c2c1 (stereo not given) | 10.5% |
| C=CCn1c(SCC(=O)Nc2cccc(C(=O)/C=C/c3ccccc3)c2)nc2ccccc2c1=O | 78.9% |
| NS(=O)(=O)c1ccc(-n2cc(-c3cccc(NC(=O)c4ccc(N5CCOCC5)c(C(F)(F)F)c4)c3)nn2)cc1 | 36.7% |

| SMILES | growth |
| --- | --- |
| C#C[C@]1(O)CC[C@H]2[C@@H]3CC=C4c5sc(Nc6ccc(OC)nc6)nc5CC[C@]4(C)[C@H]3CC[C@@]21C | 17.4% |
| O=C(/C=C/c1ccco1)Nc1ncc(Cc2cccc(C(F)(F)F)c2)s1 | 10.1% |
| C=CCn1c(SCC(=O)Nc2ccc(/C(C)=N/O)cc2)nnc1-c1cc(-c2ccc(S(N)(=O)=O)cc2)nc2ccccc12 | 57% |
| O=C(NCc1cccc(C(F)(F)F)c1)[C@H](CCC(=O)N1CCN(C2CCCCC2)CC1)N1C(=O)[C@@H](N2C(=O)OC[C@@H]2c2ccccc2)[C@H]1/C(Cl)=C/c1ccccc1 | -5.16% (active) |
| CCCCOc1ccc(/C=N/Nc2cc(C)nc3ccc(Cl)cc23)cc1 | -65.9% (active) |
| COc1ccc(/C=c2\c(=O)n(-c3ccccc3)c3nn4c(n23)=NNC42CCCCC2)cc1 | 110% |
| Nc1ncnc2c1c(-c1ccc(Oc3ccccc3)cc1)nn2C[C@@H]1SSC[C@H]1O | -0.15% (active) |
| CCOc1cc(N)ccc1C(=O)NCCCN(CC)CC | 85% |
| CC(C)C[C@H](NC(=O)Cn1ccc2ccccc2c1=O)B(O)O | 0.399% (active) |
| Cc1cc2nc3c4cc(C#N)ccc4n(CCN(C)C)c3nc2cc1C | -41.7% (active) |
| CCOc1cc(/C=N\NC(=O)C[N+](C)(C)C)ccc1O | 123% |
| COC(=O)c1cnc2c(c1)Oc1ccccc1-c1ccnn1-2 | 101% |
| COC(=O)c1cc2oc(/C=N/NC(=O)c3cc4oc(-c5cccc(C(F)(F)F)c5)cc4[nH]3)cc2n1Cc1ccccc1 | 106% |
| CC1=NC2=CC=CC3=NC(C(Cl)(Cl)Cl)=NC(=N1)N23 | 90.2% |
| CNC(=O)c1c(NC(=O)c2ccc(C(C)C)cc2)sc2c1CCC(=O)C2 | -28.4% (active) |
| Cc1cc(C)c(O)c(C(=O)CC(Br)C(=O)O)c1 (stereo not given) | 74.9% |
| COc1ccc(-c2nc3c(N)c(CO)cnc3s2)cc1 | 57.6% |
| CCCCCCCCc1ccc(CCC(N)(CO)CO)cc1 | -93.1% (active) |
| Cc1ccc(C(C)C)cc1C(=O)C[n+]1ccccc1 | 107% |
| O=C1c2cc3c(cc2-c2c1c1ccc(Cl)cc1c(=O)n2CCCN1CCOCC1)OCO3 | 31.6% |
